Data taken from PubChem BioAssay (NCATS).
Results filed as inconclusive are left out. The source made the active and inactive calls. Calls come from the whole dose curve; as a rule, active = well fitted cell-killing curve with a large enough effect; inconclusive = small, poorly fitted or top-dose-only effect, or effect the other way; inactive = flat fitted curve, though single readings scatter. *1 amine or outer side, *2 acyl side, *3 side chain or, on linkers, in order; H or OH if unused. Where a SMILES comes first, the peptide text is derived from it. Bridges are numbered along the chain shown (N, C = ends). [ ]: non-standard residue; d: D form. The star is where a group is joined. pTerphenylCO(4''-OnC5H11) = CCCCCOc1ccc(-c2ccc(-c3ccc(C(=O)*)cc3)cc2)cc1; Orn(4R-OH,5R-OH) = O=C([C@H](C[C@@H](O)[C@@H](O)N[*:3])N[*:1])[*:2]; hTyr(3S-OH,4S-OH) = N[C@H](C(=O)O)[C@H](O)[C@@H](O)c1ccc(O)cc1; Pro(3S-OH,4S-Me) = C[C@H]1CN[C@H](C(=O)O)[C@H]1O; Hyp = O=C(O)[C@@H]1C[C@@H](O)CN1

Experiments:
Assay in all cases: Primary qHTS to identify gynecologic anti-cancer compounds using libraries of approved drugs and bioactive compounds (AID 1345084); note: nearly all actives have a fitted effect of over 55% in size
C33A = conditions: Gynecologic cancer cell panel viability, ATPlite luminescence, 48 h; series mostly up to 57.5 µM
Procedure, shortened: (§1)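 48 h compound exposure at 37 C, 5% CO2; five-point qHTS. ATPlite luminescence readout of cell ATP.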

CAOV3 = conditions: Gynecologic cancer cell panel viability, ATPlite luminescence, 48 h; series mostly up to 57.5 µM
Procedure, shortened: as §1

CASKI = conditions: Gynecologic cancer cell panel viability, ATPlite luminescence, 48 h; series mostly up to 57.5 µM
Procedure, shortened: as §1

Es-2 = conditions: Gynecologic cancer cell panel viability, ATPlite luminescence, 48 h; series mostly up to 57.5 µM
Procedure, shortened: as §1

HeLa = conditions: Gynecologic cancer cell panel viability, ATPlite luminescence, 48 h; series mostly up to 57.5 µM
Procedure, shortened: as §1

Hek293T = conditions: Gynecologic cancer cell panel viability, ATPlite luminescence, 48 h, control line for the selectivity index; series mostly up to 57.5 µM
Procedure, shortened: as §1

JEG-3 = conditions: Gynecologic cancer cell panel viability, ATPlite luminescence, 48 h; series mostly up to 57.5 µM
Procedure, shortened: as §1

Measured: Potency

O=C(Nc1ccccc1Br)NC1CCN(c2ccc(C(F)(F)F)cn2)C1 (centres undefined)
inactive: all assays above

Cc1cc(-c2ncc(-c3cccnc3)cc2/C=C/c2ccccc2)cnc1-c1cccnc1
inactive: all assays above

COc1cc2c(cc1OC(C)C)[C@H](c1ccc(Cl)cc1)N(c1ccc(N(C)CC3CCC(N4CCN(C)C(=O)C4)CC3)cc1)C(=O)C2 (some centres undefined)
inactive: all assays above

Clc1ccc(Cn2c(Cc3ccccc3)nc3ccccc32)cc1
inactive: all assays above

C=C1C(=O)OC2/C=C(\CO)CC/C=C(\C=O)C(O)C(OC(=O)C(C)CC)C12 (centres undefined)
inactive: all assays above

OC1(CN2CCC(COc3noc4cccc(O[C@@H]5CCOC5)c34)CC2)CCOCC1
inactive: all assays above

O=C(NCc1ccccc1-c1ccccc1C(=O)NCCc1ccccn1)OCc1ccccc1
inactive: all assays above

CCOc1cccc(NC(=O)c2ccc(N3CCCC3)c(C(F)(F)F)c2)c1
inactive: all assays above

Cc1cnn(-c2ccccc2)c1NC(=O)COCc1ccccc1
inactive: all assays above

Nc1nc2c(s1)CCN(Cc1ccc(Cl)cc1)CC2
inactive: all assays above

CCOC(=O)CCNc1cc(N2CCc3ccccc3CC2)nc(-c2cccnc2)n1
inactive: all assays above

CCn1c(N)c(C(=O)NC)c(=O)c2ccc(C#CC(C)(O)COC)nc21 (centres undefined)
inactive: all assays above

COc1ccc(S(=O)(=O)Nc2c(C)cc(C)cc2C)cc1
inactive: all assays above

CC(=O)OC1C(OC(=O)c2ccccc2)C2C(C)(C)CCC(OC(C)=O)C2(C)C23CCC(C)(C2)C(=O)CC13 (centres undefined)
inactive: all assays above

O=C1COc2nccc(-c3ccccc3F)c2CN1Cc1cc(C(F)(F)F)cc(C(F)(F)F)c1
inactive: all assays above

CCN(CC)CCCS(=O)(=O)N[C@H](CCc1ccccc1)c1nc(Cc2ccc(Br)cc2)no1
inactive: all assays above

CCOC(=O)c1cnn(-c2ccccc2)c1NC(=O)c1cc2nc(-c3ccco3)cc(C(F)(F)Cl)n2n1
inactive: all assays above

O=C(NCCN1CCN(c2cccc3c2OCCO3)CC1)c1ccc(F)cc1
inactive: all assays above

CNc1nc(Nc2ccc(C(=O)N3CCOCC3)cc2OC)nc2[nH]cc(Cl)c12
inactive: all assays above

Cc1ccc(C)c(NS(=O)(=O)c2cc(C(=O)Nc3ccccc3-c3ccccc3)ccc2C)c1
inactive: all assays above

COc1ccc(NC(=O)c2ccc(-c3ccc(C(=N)N)cc3C)cc2)cc1N1CCN(C)CC1
inactive: all assays above

O=C(Nc1ccc(C(F)(F)F)cn1)N1CCN(c2ncccc2C(F)(F)F)CC1
inactive: all assays above

CC1(C=O)CCCC2(C)C1CCC13CC(CO)C(CCC12)C3 (centres undefined)
inactive: all assays above

CC(C)CCNc1ncccc1C(=O)N1CCN(Cc2ccccc2)CC1
inactive: all assays above

Cn1cc(-c2ccc3c(c2)CCN3C(=O)Cc2cccc(C(F)(F)F)c2)c2c(N)ncnc21
inactive: all assays above

CC(C)(C)OC(=O)c1ncn2c1C(C)(C)Nc1ccccc1-2
inactive: all assays above

COc1cc(-c2nc(N[C@H](CO)Cc3ccccc3)ccc2C(=O)NCCOc2ccccc2)cc(OC)c1OC
inactive: all assays above

CC(=O)[C@H]1CC[C@H]2[C@@H]3CC=C4C[C@@H](OS(=O)(=O)O)CC[C@]4(C)[C@H]3CC[C@]12C
inactive: all assays above

CCCCCOc1ccc(-c2ccc(-c3ccc(C(=O)N[C@H]4C[C@@H](O)[C@@H](O)NC(=O)[C@@H]5[C@@H](O)[C@@H](C)CN5C(=O)[C@H]([C@@H](C)O)NC(=O)[C@H]([C@H](O)[C@@H](O)c5ccc(O)cc5)NC(=O)[C@@H]5C[C@@H](O)CN5C(=O)[C@H]([C@@H](C)O)NC4=O)cc3)cc2)cc1 ({pTerphenylCO(4''-OnC5H11)}-[Orn(4R-OH,5R-OH)]T[Hyp][hTyr(3S-OH,4S-OH)]T[Pro(3S-OH,4S-Me)]; lactam 1-C)
inactive: all assays above

CC1(CO)CC(O)[C@]2(C(=O)O)CCC34CC3(C=CC3[C@]5(C)C(CC[C@]34C)C(C)(CO)[C@@H](O)[C@H](O)[C@@H]5O)C2C1 (some centres undefined)
inactive: all assays above

O=C(Cc1c(F)cccc1F)Nc1cc(OCc2ccc(Cl)cc2)ccn1
inactive: all assays above

C[C@@H]1C[C@H]2O[C@@]3(O[C@@H]2C(C)(C)O)C(O)[C@@]2(C)C4CCC5C(C)(C)[C@@H](O[C@H]6OC[C@H](O)[C@@H](O)[C@@H]6O)CC[C@@]56C[C@@]46CC[C@]2(C)C13 (some centres undefined)
inactive: all assays above
